The values that follow come from the supplement of paper PMC4022240.

± gives the standard deviation.

Holding throughout (assay): peptide microarray binding signal (635 nm), min-max normalized on array (fraction of array maximum); higher = stronger binding
The target of experiment [1] is T1, HaloTag-ATRX ADD domain (163-292).
T1 chain: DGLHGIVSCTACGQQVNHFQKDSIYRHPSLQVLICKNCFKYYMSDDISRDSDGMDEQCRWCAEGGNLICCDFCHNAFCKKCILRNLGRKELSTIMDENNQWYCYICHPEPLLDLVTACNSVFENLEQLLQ
Put shortly:
(§1)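 Within each library, mean intensities of triplicate spots were min-max scaled to give the binding signal. The spots were histone 13-mer peptide–cellulose conjugates on nitrocellulose with a Cy3 tracer, blocked overnight at 4°C. They were then probed for 1 h at 4°C using biotin-labelled HaloTag reader fusions (10 nM to 1 μM) with streptavidin-Alexa Fluor 647 or rabbit histone antibodies (1:10,000 to 1:2,000) with anti-rabbit Alexa 647, and scanned at 635 nm for signal and 532 nm for misprints on an Axon GenePix 4000B.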

In experiment [2] the target is HaloTag-ING2 PHD (mouse Ing2 200-280). Put shortly: as §1
Experiment [3] concerns the target anti-H3K4me3 antibody ab8580. A digest of the protocol: as §1
For experiment [4], the target named is anti-H3K9me3 antibody ab8898. Put shortly:
as §1

Setting [5] is: peptide region: H4 16-28, peptide modifications: H4R19me2s H4K20me3, binder concentration: 1:2,000 dilution.
The mark [6] stands for this setting: peptide region: H4 16-28, peptide modifications: H4R19me2s H4K20me3, binder concentration: 1:10,000 dilution.
[7] abbreviates: peptide region: H4 38-50, peptide modifications: H4K44me1 H4R45cit, binder concentration: 1:2,000 dilution.
[8] abbreviates: peptide region: H4 38-50, peptide modifications: H4K44me1 H4R45cit, binder concentration: 1:10,000 dilution.
Setting [9] is: peptide region: H4 16-28, peptide modifications: H4R19me1 H4K20me2, binder concentration: 1:2,000 dilution.
[10] abbreviates: peptide region: H4 16-28, peptide modifications: H4R19me1 H4K20me2, binder concentration: 1:10,000 dilution.
[11] abbreviates: peptide region: H4 16-28, peptide modifications: H4R19me2a H4K20ac, binder concentration: 1:2,000 dilution.
Setting [12] is: peptide region: H4 16-28, peptide modifications: H4R19me2a H4K20ac, binder concentration: 1:10,000 dilution.
Where [13] appears, read: peptide region: H4 38-50, peptide modifications: H4K44ac, binder concentration: 1:2,000 dilution.
Where [14] appears, read: peptide region: H4 38-50, peptide modifications: H4K44ac, binder concentration: 1:10,000 dilution.
Setting [15] is: peptide region: H4 16-28, peptide modifications: H4R23me2s, binder concentration: 1:2,000 dilution.

Take KRHRKVLRDNIQG [H4 16-28 K R H Rme2s Kme3 V L R D N I Q G]: the “peptide microarray binding signal” value is 0.006019 ± 4.1e-05 in experiment [1] (peptide region: H4 16-28, peptide modifications: H4R19me2s H4K20me3, binder concentration: 50 nM); 0.00524 ± 0.00012 in experiment [1] (peptide region: H4 16-28, peptide modifications: H4R19me2s H4K20me3, binder concentration: 500 nM); 0.01444 ± 0.00013 in experiment [2] (peptide region: H4 16-28, peptide modifications: H4R19me2s H4K20me3, binder concentration: 10 nM); 0.0125 ± 0.00075 in experiment [2] (peptide region: H4 16-28, peptide modifications: H4R19me2s H4K20me3, binder concentration: 100 nM); 0.0051 ± 0.00088 in experiment [3] (setting [5]); 0.00451 ± 0.0013 in experiment [3] (setting [6]). Further, the “peptide microarray binding signal” value was found to be 0.00438 ± 0.0021 in experiment [4] (setting [5]) and 0.00663 ± 0.00022 in experiment [4] (setting [6]).

In the case of ARRGGVKRISGLI [H4 38-50 A R R G G V Kme Rcit I S G L I], the “peptide microarray binding signal” value amounted to 0.00502 ± 0.00054 in experiment [1] (peptide region: H4 38-50, peptide modifications: H4K44me1 H4R45cit, binder concentration: 50 nM); 0.0041 ± 5.8e-05 in experiment [1] (peptide region: H4 38-50, peptide modifications: H4K44me1 H4R45cit, binder concentration: 500 nM); 0.00603 ± 0.00023 in experiment [2] (peptide region: H4 38-50, peptide modifications: H4K44me1 H4R45cit, binder concentration: 10 nM); 0.00652 ± 0.0007 in experiment [2] (peptide region: H4 38-50, peptide modifications: H4K44me1 H4R45cit, binder concentration: 100 nM); 0.00106 ± 0.00014 in experiment [3] (setting [7]); 0.0016 ± 2.7e-05 in experiment [3] (setting [8]). The “peptide microarray binding signal” value was determined as 0.00074 ± 1.7e-05 in experiment [4] (setting [7]) and 0.00133 ± 2.3e-05 in experiment [4] (setting [8]).

For KRHRKVLRDNIQG [H4 16-28 K R H Rme Kme2 V L R D N I Q G], the “peptide microarray binding signal” value in experiment [1] (peptide region: H4 16-28, peptide modifications: H4R19me1 H4K20me2, binder concentration: 50 nM) is 0.00404 ± 8.4e-05; in experiment [1] (peptide region: H4 16-28, peptide modifications: H4R19me1 H4K20me2, binder concentration: 500 nM), 0.00943 ± 0.001; in experiment [2] (peptide region: H4 16-28, peptide modifications: H4R19me1 H4K20me2, binder concentration: 10 nM), 0.00847 ± 0.00051; in experiment [2] (peptide region: H4 16-28, peptide modifications: H4R19me1 H4K20me2, binder concentration: 100 nM), 0.0223 ± 0.0015; in experiment [3] (setting [9]), 0.00219 ± 0.0001; in experiment [3] (setting [10]), 0.002 ± 4.9e-05. Also, the “peptide microarray binding signal” value was found to be 0.00116 ± 9e-05 in experiment [4] (setting [9]) and 0.00254 ± 0.00041 in experiment [4] (setting [10]).

As to KRHRKVLRDNIQG [H4 16-28 K R H Rme2a Kac V L R D N I Q G], the “peptide microarray binding signal” value in experiment [1] (peptide region: H4 16-28, peptide modifications: H4R19me2a H4K20ac, binder concentration: 50 nM) was determined as 0.003699 ± 3e-05; in experiment [1] (peptide region: H4 16-28, peptide modifications: H4R19me2a H4K20ac, binder concentration: 500 nM), 0.006; in experiment [2] (peptide region: H4 16-28, peptide modifications: H4R19me2a H4K20ac, binder concentration: 10 nM), 0.00871 ± 0.00039; in experiment [2] (peptide region: H4 16-28, peptide modifications: H4R19me2a H4K20ac, binder concentration: 100 nM) it was 0.0218 ± 0.0012; in experiment [3] (setting [11]) it was 0.000774 ± 2.5e-05; in experiment [3] (setting [12]) it was 0.00171 ± 3.3e-05. Moreover, the “peptide microarray binding signal” value came out at 0.0004379 ± 4.2e-06 in experiment [4] (setting [11]) and 0.001211 ± 1.2e-05 in experiment [4] (setting [12]).

ARRGGVKRISGLI [H4 38-50 A R R G G V Kac R I S G L I]: the “peptide microarray binding signal” value came to 0.00298 ± 0.00042 in experiment [1] (peptide region: H4 38-50, peptide modifications: H4K44ac, binder concentration: 50 nM); 0.002238 ± 1.9e-05 in experiment [1] (peptide region: H4 38-50, peptide modifications: H4K44ac, binder concentration: 500 nM); 0.00477 ± 0.00013 in experiment [2] (peptide region: H4 38-50, peptide modifications: H4K44ac, binder concentration: 10 nM); 0.00751 ± 0.00045 in experiment [2] (peptide region: H4 38-50, peptide modifications: H4K44ac, binder concentration: 100 nM); 0.00347 ± 0.0006 in experiment [3] (setting [13]); 0.00251 ± 5.9e-05 in experiment [3] (setting [14]). In addition, the “peptide microarray binding signal” value in experiment [4] (setting [13]) is 0.00142 ± 3.6e-05; in experiment [4] (setting [14]), 0.00138 ± 4.9e-05.

On to KRHRKVLRDNIQG [H4 16-28 K R H R K V L Rme2s D N I Q G], for which the “peptide microarray binding signal” value was found to be 0.000333 ± 1.9e-05 in experiment [1] (peptide region: H4 16-28, peptide modifications: H4R23me2s, binder concentration: 500 nM); 0.000354 ± 1.5e-05 in experiment [2] (peptide region: H4 16-28, peptide modifications: H4R23me2s, binder concentration: 100 nM); 0.000849 ± 0.00028 in experiment [3] (setting [15]); 1.51e-05 ± 1.7e-07 in experiment [4] (setting [15]).
